Experimental findings from PubChem BioAssay (EPA / NIEHS) are described below.

The AC50 is the concentration giving half of the maximal activity seen.

Activity calls are given as the source filed them. The calls were made as follows: active = hit-call score of the fitted dose curve at least 0.9, where 1 is the maximum; inactive = score below 0.9.

Read-out in assay [1]: Cyclin D2 (CCND2), CCND2 (gene 894)
Nature of the assay: LTEA_HepaRG_CCND2: Life Technologies and Expression Analysis (LTEA) Assay for Cyclin D2 (CCND2) using HepaRG (AID 2283449).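 Also: CCND2 transcript measured by TaqMan qRT-PCR and normalised to three housekeeping genes.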 The settings on record: mRNA level, 48 h; actives raise or lower the signal. The method in brief:
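Chemicals in 0.5% DMSO, eight half-log concentrations from 100 uM top, were applied in duplicate for 48 h to human HepaRG cells in serum-free induction medium. CCND2 mRNA by TaqMan qRT-PCR, normalised to ACTB/GAPDH/POLR2A; bidirectional fit versus DMSO.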

Read-out in assay [2]: Cyclin Dependent Kinase Inhibitor 1A (CDKN1A), CDKN1A (gene 1026)
Nature of the assay: LTEA_HepaRG_CDKN1A: Life Technologies and Expression Analysis (LTEA) Assay for Cyclin Dependent Kinase Inhibitor 1A (CDKN1A) using HepaRG (AID 2283450). The settings on record: mRNA level, 48 h; actives raise or lower the signal. The essentials:
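Gain or loss of CDKN1A transcript is scored by bidirectional fitting against 0.5% DMSO vehicle. Human HepaRG cultures receive chemicals for 48 h across an 8-point series peaking at 100 uM; expression comes from qRT-PCR.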

Read-out in assay [3]: Cyclin D1 (CCND1), CCND1 (gene 595)
Nature of the assay: LTEA_HepaRG_CCND1: Life Technologies and Expression Analysis (LTEA) Assay for Cyclin D1 (CCND1) using HepaRG (AID 2283451). The settings on record: mRNA level, 48 h; actives raise or lower the signal. The essentials:
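Expression change is measured by qRT-PCR in HepaRG cells after 48 h treatment across eight concentrations topping at 100 uM, with duplicate wells and DMSO (0.5%) serving as baseline for bidirectional fitting.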

Read-out in assay [4]: catalase (CAT), CAT (gene 847)
In words: LTEA_HepaRG_CAT: Life Technologies and Expression Analysis (LTEA) Assay for catalase (CAT) using HepaRG (AID 2283452). The settings on record: mRNA level, 48 h; actives raise or lower the signal. The method in brief: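 HepaRG cells in serum-free induction medium, 0.5% DMSO vehicle, exposed 48 h in duplicate over 8 half-log concentrations from 100 uM. CAT mRNA measured by qRT-PCR, normalized to ACTB, GAPDH, POLR2A; bidirectional fit versus DMSO.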

Read-out in assay [5]: flavin-containing dimethylaniline monooxygenases 3 (FMO3), FMO3 (gene 2328)
Nature of the assay: LTEA_HepaRG_FMO3: Life Technologies and Expression Analysis (LTEA) Assay for flavin-containing dimethylaniline monooxygenases 3 (FMO3) using HepaRG (AID 2283453). The settings on record: mRNA level, 48 h; actives raise or lower the signal. The method in brief:
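Differentiated HepaRG cells in serum-free induction medium, exposed 48 h in duplicate to 8 half-log concentrations up to 100 uM in 0.5% DMSO. FMO3 mRNA by qRT-PCR, normalized to ACTB, GAPDH, POLR2A; bidirectional fit vs DMSO.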

Read-out in assay [6]: Cytochrome P450 (CYP1A1), CYP1A1 (gene 1543)
In words: LTEA_HepaRG_CYP1A1: Life Technologies and Expression Analysis (LTEA) Assay for Cytochrome P450 (CYP1A1) using HepaRG (AID 2283454). The settings on record: mRNA level, 48 h; actives raise or lower the signal. The essentials:
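Using HepaRG cultures with 0.5% DMSO as vehicle, eight-concentration exposures (max 100 uM) lasted 48 h. Transcript levels were measured by TaqMan qRT-PCR and normalized to ACTB, GAPDH and POLR2A.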

Read-out in assay [7]: CFLAR gene, CFLAR (gene 8837)
In words: LTEA_HepaRG_CFLAR: Life Technologies and Expression Analysis (LTEA) Assay for CFLAR gene using HepaRG (AID 2283455). The settings on record: mRNA level, 48 h; actives raise or lower the signal. The method in brief: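 Differentiated HepaRG cells in serum-free induction medium were exposed 48 h in duplicate to eight half-log concentrations up to 100 uM in 0.5% DMSO; mRNA measured by TaqMan qRT-PCR, normalized to ACTB, GAPDH, POLR2A; bidirectional fitting versus DMSO.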

Read-out in assay [8]: Forkhead box O1 (FOXO1), FOXO1 (gene 2308)
In words: LTEA_HepaRG_FOXO1: Life Technologies and Expression Analysis (LTEA) Assay for Forkhead box O1 (FOXO1) using HepaRG (AID 2283456). The settings on record: mRNA level, 48 h; actives raise or lower the signal. The method in brief: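 Differentiated HepaRG cells, in serum-free induction medium with 0.5% DMSO, exposed 48 h in duplicate to 8-point half-log series from 100 uM. FOXO1 mRNA measured by TaqMan qRT-PCR, normalized to ACTB, GAPDH, POLR2A; bidirectional fit versus DMSO.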

Read-out in assay [9]: growth arrest and DNA damage 45 (GADD45A), GADD45A (gene 1647)
Nature of the assay: LTEA_HepaRG_GADD45A: Life Technologies and Expression Analysis (LTEA) Assay for growth arrest and DNA damage 45 (GADD45A) using HepaRG (AID 2283458). The settings on record: mRNA level, 48 h; actives raise or lower the signal. The essentials:
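Cells plated and cultured 48 h, switched to serum-free induction medium, then dosed for 48 h (100 uM top, half-log dilutions, 0.5% DMSO). RNA was isolated and transcript measured by Fluidigm qRT-PCR.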

Read-out in assay [10]: Forkhead box O3 (FOXO3), FOXO3 (gene 2309)
In words: LTEA_HepaRG_FOXO3: Life Technologies and Expression Analysis (LTEA) Assay for Forkhead box O3 (FOXO3) using HepaRG (AID 2283459). The settings on record: mRNA level, 48 h; actives raise or lower the signal. The essentials:
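Differentiated human HepaRG cells, 48 h post-plating, exposed in duplicate for 48 h in serum-free induction medium; 8-point half-log series from 100 uM in 0.5% DMSO. FOXO3 mRNA by TaqMan qRT-PCR, normalized to ACTB/GAPDH/POLR2A; bidirectional fit versus DMSO.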

Read-out in assay [11]: ABC Transporter (ABCB1), ABCB1 (gene 5243)
Nature of the assay: LTEA_HepaRG_ABCB1: Life Technologies and Expression Analysis (LTEA) Assay for ABC Transporter (ABCB1) using HepaRG (AID 2283460). The settings on record: mRNA level, 48 h; actives raise or lower the signal. The essentials: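 HepaRG cells exposed in duplicate for 48 h in serum-free induction medium to eight half-log concentrations up to 100 uM in 0.5% DMSO. ABCB1 mRNA quantified by qRT-PCR, normalised to ACTB, GAPDH and POLR2A; fitted bidirectionally versus DMSO.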

Read-out in assay [12]: growth arrest and DNA damage 45 (GADD45B), GADD45B (gene 4616)
In words: LTEA_HepaRG_GADD45B: Life Technologies and Expression Analysis (LTEA) Assay for growth arrest and DNA damage 45 (GADD45B) using HepaRG (AID 2283461). The settings on record: mRNA level, 48 h; actives raise or lower the signal. The method in brief:
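Human HepaRG monolayers receive chemicals for 48 h at eight half-log concentrations, highest 100 uM, in 0.5% DMSO. Expression is measured by TaqMan qRT-PCR and normalized to ACTB, GAPDH and POLR2A.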

Read-out in assay [13]: ABC Transporter (ABCB11), ABCB11 (gene 8647)
Nature of the assay: LTEA_HepaRG_ABCB11: Life Technologies and Expression Analysis (LTEA) Assay for ABC Transporter (ABCB11) using HepaRG (AID 2283463). The settings on record: mRNA level, 48 h; actives raise or lower the signal. The method in brief: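 Differentiated human HepaRG cells in serum-free induction medium, dosed in duplicate for 48 h. Eight-point half-log series from 100 uM in 0.5% DMSO; ABCB11 mRNA by qRT-PCR, normalized to ACTB, GAPDH, POLR2A, fitted bidirectionally versus DMSO.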

Read-out in assay [14]: ABC Transporter (ABCC2), ABCC2 (gene 1244)
In words: LTEA_HepaRG_ABCC2: Life Technologies and Expression Analysis (LTEA) Assay for ABC Transporter (ABCC2) using HepaRG (AID 2283464). The settings on record: mRNA level, 48 h; actives raise or lower the signal. The method in brief:
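After plating and 48 h culture, HepaRG medium is replaced with serum-free induction medium and chemicals are added (8 concentrations, max 100 uM, 0.5% DMSO) for 48 h. Total RNA then undergoes qRT-PCR for ABCC2 with housekeeping normalization.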

Read-out in assay [15]: Broad substrate specificity ATP-binding cassette transporter ABCG2 (Homo sapiens) (UniProt Q9UNQ0)
Nature of the assay: LTEA_HepaRG_ABCG2: Life Technologies and Expression Analysis (LTEA) Assay for ABC Transporter (ABCG2) using HepaRG (AID 2283465). The settings on record: mRNA level, 48 h; actives raise or lower the signal. The essentials:
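Differentiated HepaRG cells were exposed for 48 h in serum-free induction medium to 8 half-log concentrations, top 100 uM, in 0.5% DMSO. ABCG2 mRNA was measured by qRT-PCR, normalized to ACTB, GAPDH and POLR2A, with bidirectional fitting versus DMSO.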

Read-out in assay [16]: ATP-citrate lyase (ACLY), ACLY (gene 47)
Nature of the assay: LTEA_HepaRG_ACLY: Life Technologies and Expression Analysis (LTEA) Assay for ATP-citrate lyase (ACLY) using HepaRG (AID 2283466). The settings on record: mRNA level, 48 h; actives raise or lower the signal. The essentials:
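Differentiated HepaRG cells exposed 48 h in serum-free induction medium to eight half-log concentrations up to 100 uM in 0.5% DMSO, duplicates. Transcript measured by Fluidigm TaqMan qRT-PCR, normalized to ACTB, GAPDH, POLR2A; bidirectional fit versus DMSO.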

Read-out in assay [17]: Peroxisomal acyl-coenzyme A oxidase 1 (ACOX1) gene, ACOX1 (gene 51)
Nature of the assay: LTEA_HepaRG_ACOX1: Life Technologies and Expression Analysis (LTEA) Assay for Peroxisomal acyl-coenzyme A oxidase 1 (ACOX1) gene using HepaRG (AID 2283467). The settings on record: mRNA level, 48 h; actives raise or lower the signal. The essentials:
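HepaRG cells, plated 48 h then switched to serum-free induction medium, were exposed in duplicate for 48 h to 8-point half-log concentrations up to 100 uM in 0.5% DMSO. ACOX1 mRNA was measured by qRT-PCR, normalized to ACTB/GAPDH/POLR2A, and fitted bidirectionally versus DMSO.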

Read-out in assay [18]: Alkaline Phosphatase, Placental (ALPP) gene, ALPP (gene 250)
Nature of the assay: LTEA_HepaRG_ALPP: Life Technologies and Expression Analysis (LTEA) Assay for Alkaline Phosphatase, Placental (ALPP) gene using HepaRG (AID 2283468). The settings on record: mRNA level, 48 h; actives raise or lower the signal. The essentials:
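Using human liver HepaRG cells, chemicals are tested in duplicate over 48 h at half-log concentrations topping at 100 uM; phenobarbital 1 mM serves as induction control. ALPP mRNA change by qRT-PCR, bidirectional fit against vehicle.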

The nature of assay [19]: CEETOX_H295R_TESTO: CeeTox H295R High-throughput Steroidogenesis Assay for Testosterone (TESTO) (AID 2283457). The settings on record: actives raise or lower the signal. The method in brief: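 Steroidogenesis in H295R cells following OECD 456 with minor changes; 48 h exposure. Medium testosterone by HPLC-MS/MS, DMSO as baseline, with MTT viability run in parallel.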

Broad substrate specificity ATP-binding cassette transporter ABCG2 (Homo sapiens), sequence (Q9UNQ0 whole entry, looked up): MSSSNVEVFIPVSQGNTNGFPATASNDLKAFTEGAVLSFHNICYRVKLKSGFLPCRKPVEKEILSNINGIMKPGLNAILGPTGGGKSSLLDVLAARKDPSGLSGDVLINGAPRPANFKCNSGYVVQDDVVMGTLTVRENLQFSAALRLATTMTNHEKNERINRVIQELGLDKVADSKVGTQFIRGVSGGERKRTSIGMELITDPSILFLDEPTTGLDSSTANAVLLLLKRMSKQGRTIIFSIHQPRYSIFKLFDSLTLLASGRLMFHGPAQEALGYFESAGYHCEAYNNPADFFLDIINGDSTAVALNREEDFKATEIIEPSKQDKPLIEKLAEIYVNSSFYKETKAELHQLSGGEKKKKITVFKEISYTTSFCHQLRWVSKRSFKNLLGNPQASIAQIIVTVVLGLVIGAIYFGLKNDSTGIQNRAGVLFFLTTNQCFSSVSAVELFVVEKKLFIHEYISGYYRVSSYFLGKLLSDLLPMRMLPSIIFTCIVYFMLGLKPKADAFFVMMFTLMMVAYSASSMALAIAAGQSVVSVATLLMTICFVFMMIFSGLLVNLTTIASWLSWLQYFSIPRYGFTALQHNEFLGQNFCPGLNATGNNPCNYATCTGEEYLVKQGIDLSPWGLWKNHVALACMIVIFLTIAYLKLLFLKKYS

With `CC(=O)CC(C)(C)O`, the compound was called inactive in assay [1], in assay [2], in assay [3], in [4], in assay [5] and in assay [6]. Moreover, the compound was called inactive in [7], in assay [8], in assay [9], in [10], in assay [11] and in assay [12]. The call in assay [13], in assay [14], in assay [15], in assay [16], in assay [17] and in assay [18] was inactive.

As to `CCC(=C(c1ccc(O)cc1)c1ccc(OCCN(C)C)cc1)c1ccccc1`, the compound was called inactive in assay [1], in [2], in [3], in [4], in assay [5] and in assay [19]. Also, the call in assay [9], in [10], in assay [11], in [12], in assay [13] and in assay [15] was inactive. Also, the outcome in [17] and in assay [18] was inactive. Besides, the half-maximal activity concentration (AC50) is 93.3 µM (active) in [6], 97.3 µM (active) in assay [7], 82.6 µM (active) in assay [8] and 86.1 µM (active) in assay [14].
